Myeloid diff MLP – compounds promoting myeloid differentiation; ER-HoxA9 myeloid progenitors, lysozyme-GFP differentiation, flow cytometry; calls only at 10 µM; hit rate 1% among 360,000; AID 624256;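 active means normalized GFP-positive differentiation at or above the plate's own cutoff, the solvent-only control mean plus 3 SD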;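 further: cells exposed to compound for four days before flow analysis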
Exocytosis inh – lytic granule exocytosis inhibition | TALL-104 LAMP-1 surface exposure, flow cytometry; cells stimulated with thapsigargin and PMA | inhibition, % at 10 µM | hit rate 0.66% among 360,000 | AID 651702;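 active means inhibition above about 55%, limit read from the data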
ABCB6 inh 2 – inhibitors of human ABC transporter ABCB6. hit rate 0.19% among 360,000. AID 602162. fluorescence ratio to DMSO, % at 10 µM. K562-ABCB6 porphyrin accumulation, flow cytometry, 1 h; active compounds read low;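 active means fluorescence ratio to DMSO below 75%, the collection mean minus 3 SD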;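 further: signal is porphyrin accumulated inside mitochondria; 100% equals median channel fluorescence of DMSO control wells; lower ratio means ABCB6 inhibition with less porphyrin fluorescence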
Target sequence (Q9NP58 whole entry, looked up): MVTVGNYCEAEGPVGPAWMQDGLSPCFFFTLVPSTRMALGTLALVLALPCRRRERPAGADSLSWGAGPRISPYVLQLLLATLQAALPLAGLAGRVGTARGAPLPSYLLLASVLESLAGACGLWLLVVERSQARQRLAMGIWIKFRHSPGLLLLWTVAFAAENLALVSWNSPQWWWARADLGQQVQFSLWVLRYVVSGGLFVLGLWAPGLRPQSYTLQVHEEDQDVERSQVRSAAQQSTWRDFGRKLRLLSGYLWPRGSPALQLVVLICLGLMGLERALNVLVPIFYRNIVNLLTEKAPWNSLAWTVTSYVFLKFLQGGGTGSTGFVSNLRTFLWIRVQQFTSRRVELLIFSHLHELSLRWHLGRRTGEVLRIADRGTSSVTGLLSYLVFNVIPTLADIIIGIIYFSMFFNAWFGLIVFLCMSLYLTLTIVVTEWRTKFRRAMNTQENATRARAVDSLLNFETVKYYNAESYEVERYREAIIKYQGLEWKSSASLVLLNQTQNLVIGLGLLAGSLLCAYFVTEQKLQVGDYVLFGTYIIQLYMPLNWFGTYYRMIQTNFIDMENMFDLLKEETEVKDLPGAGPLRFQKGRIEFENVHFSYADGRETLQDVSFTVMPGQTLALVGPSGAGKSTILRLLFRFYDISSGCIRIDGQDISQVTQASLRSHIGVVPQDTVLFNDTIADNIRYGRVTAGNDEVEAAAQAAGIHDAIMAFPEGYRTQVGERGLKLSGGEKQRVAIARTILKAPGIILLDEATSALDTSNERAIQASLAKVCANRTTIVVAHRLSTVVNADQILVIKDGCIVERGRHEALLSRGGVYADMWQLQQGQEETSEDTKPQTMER
Myeloid diff – compounds promoting myeloid differentiation; shares compounds with Myeloid diff MLP; ER-HoxA9 myeloid progenitors, GFP/Mac1 double-positive flow; calls only; hit rate 2% among 2,300;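 active means share of green or green-and-red cells above 9 and 9% in run 1 or 4 and 3% in run 2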
GFP autofluor – counter-screen for myeloid differentiation promoters: compound fluorescence; shares compounds with Myeloid diff MLP; ER-HoxA9 myeloid progenitors, no estrogen, GFP autofluorescence flow cytometry; vehicle wells 0%, positive control 100%; fluorescence response, % (concentration not given with the values); hit rate 7.4% among 2,300;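 active means over 5% cells positive for green fluorescent reporter, or over 2% positive for both it and APC stain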;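 further: range taken on the double positive population between DMSO and positive control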
* hit, by the source's call; i = inactive; u = inconclusive; x = no result given; + = active, no number; ! = repeats disagree. In the library only some 1.8% were active in any assay of this set; here they are far more common.

SMILES	Myeloid diff MLP	Exocytosis inh	ABCB6 inh 2	Myeloid diff	GFP autofluor
CCOc1cc(C)nc(N2CCC(C(=O)NCC3CCCO3)CC2)n1 (stereo unspecified)	i	-2	99	x	x
FC(F)(F)c1ccc(N2CCN(c3cc(-c4ccccc4)nc4ncnn34)CC2)nc1	i	15	95	i	1
C=CCNC(=S)/N=c1/ccccn1CC	i	-3	103	i	4
CCOC(=O)/C=C1\SCC(=O)N1CC(=O)NC12CC3CC(CC(C3)C1)C2	+	0	96	i	0
Cc1cc(=O)[nH]c(SCC(=O)NC2CCCCCC2)n1	i	0	98	x	x
COc1ccc(C2=CC(=O)C[C@H](c3ccc(Cl)cc3)C2)cc1	i	-4	101	x	x
O=C1CCc2cc(S(=O)(=O)Nc3ccccc3F)cc3c2N1CCC3	i	0	97	x	x
O=C1CCC/C(=N/NC(=O)c2ccc(NS(=O)(=O)c3cccs3)cc2)C1	i	1	80	i	0
N#CC1=C(S)N(c2ccccc2)C(c2ccc(-c3ccc(Cl)c(Cl)c3)o2)NC1=O (stereo unspecified)	i	11	102	x	x
CC(Sc1nn(-c2ccccc2)c(=S)s1)C(=O)NCC1CCCO1 (stereo unspecified)	i	-2	100	i	0
OCCN1CCN(c2nc(NCc3ccco3)c3ccccc3n2)CC1	i	2	101	x	x
C#Cc1ccc([C@@H]2C=C(C(=O)NCc3ccccc3)O[C@H](OCCCCO)C2)cc1	i	-1	95	x	x
COCCn1c(SCC(=O)Nc2ccccc2)nc2c(oc3ccccc32)c1=O	i	-4	89	x	x
CC1CCCN(c2sc(S(C)(=O)=O)nc2S(=O)(=O)c2ccc(Cl)cc2)C1 (stereo unspecified)	i	-1	87	x	x
COC(=O)c1cc(NS(=O)(=O)c2ccc(C)c3ccccc23)ccc1N1CCOCC1	i	-1	102	i	0
COc1ccc(-c2nc(N)ncc2Oc2ccccc2Br)c(O)c1	+	5	99	i	0
CCOC(=O)c1c(C)c(C(=O)NCc2cccs2)c(C)n1C	i	-2	90	i	0
COC(=O)c1ccccc1NC(=O)CCC(=O)N1CC(C)Oc2ccc(C)cc21 (stereo unspecified)	i	-6	87	x	x
COc1ccc2c(c1)C(=O)N1[C@H]3c4cc(C)ccc4OC[C@@H]3[C@H](c3ccccc3)[C@]1(C)C(=O)N2	+	14	95	i	0
CCN(C(=O)CN1CCCc2cc(C)ccc21)c1c(N)n(Cc2ccccc2)c(=O)[nH]c1=O	i	1	108	i	1
CS(=O)(=O)N(CC(=O)N1CCOCC1)c1ccccc1Br	i	0	96	x	x
Cc1ccc(-c2nc(CS(=O)CC(=O)NCCN3CCCC3)c(C)o2)cc1 (stereo unspecified)	i	8	100	x	x
CC1(C)CC(=O)C=C(Nc2ccc(O)c(C(=O)O)c2)C1	i	21	86	x	x
O=C(Cc1cc(=O)[nH][nH]1)N/N=C/C(Cl)=C/c1ccccc1	i	-3	101	i	0
COc1ccc(S(=O)(=O)N[C@H](C(=O)N2CC[C@@]3(O)CCCC[C@H]3C2)c2ccccc2)cc1	i	-3	94	x	x
SMILES	Myeloid diff MLP	Exocytosis inh	ABCB6 inh 2	Myeloid diff	GFP autofluor
CC1=C(C(=O)N(C)C)CC(CC(=O)NCC2CCCCC2)C(=O)N1CCCN1CCCC1=O (stereo unspecified)	i	8	101	x	x
O=C(COc1ccccc1)Nc1nc2cc3c(cc2s1)OCO3	i	4	99	x	x
COc1ccc(C(=O)C(C)[n+]2ccc(C)c3ccccc32)cc1[N+](=O)[O-] (stereo unspecified)	+	31	237	i	0
Cc1cc(C)nc(/N=C(/NC(=O)Nc2cccc(Cl)c2)Nc2ccccc2)n1	i	0	97	i	0
Nn1c(SCC(=O)Nc2cccc(Br)c2)nnc1C1CC1	i	6	92	x	x
CCOC(=O)CN1C(=O)C2(OCCCO2)c2ccccc21	i	-3	96	x	x
CCOC(=O)C1=C(COC(=O)CNS(=O)(=O)c2ccc(C)c(C)c2)NC(=O)NC1C (stereo unspecified)	i	4	96	x	x
CCOC(=O)c1cc2c(c(-c3ccccc3)n1)[C@@H](CCO)N(S(=O)(=O)C(C)(C)C)C2	i	-3	104	i	1
CCCC1=NN(c2ccc([N+](=O)[O-])cc2)C(=O)/C1=C\N(C)C	i	3	103	x	x
Cc1cn([C@H]2C[C@H](O)[C@@H](CNC(=O)[C@H]3CCC(=O)N3)O2)c(=O)[nH]c1=O	i	-6	115	x	x
CN(C)c1ccc(C=C2SC(=S)NC2=O)cc1	+	-1	154	i	0
COc1ccc2ncc(S(=O)(=O)c3ccccc3)c(N3CCN(c4ccccc4)CC3)c2c1	i	-2	91	x	x
Cc1ccc(F)c(NC=C2C(=O)OC(C)(C)OC2=O)c1	i	4	90	i	2
Cc1ccccc1OCC(=O)Nc1nnc(C2CCCC2)s1	i	-1	93	x	x
CC[N+](C)(CC)CCOC(=O)C(O)(c1ccccc1)C1CCCCC1 (stereo unspecified)	u	-8	97	x	x
COc1cc2nc(N3CCN(C(=O)OCc4ccccc4)[C@H](C(=O)NC(C)(C)C)C3)nc(N)c2cc1OC	i	8	101	x	x
Cc1ccc(C(=O)CCC(=O)OCC(=O)Nc2ccccc2SCC#N)cc1	+	6	175	i	89*
CCN(CC)S(=O)(=O)c1ccc(C(=O)NC(=S)N2CCCCC2C)cc1 (stereo unspecified)	i	2	96	x	x
COc1ccc(OCC(O)Cn2c(=N)n(Cc3ccccc3)c3ccccc32)cc1 (stereo unspecified)	i	5	96	x	x
Cc1cccc(N(C(=O)CNC(=O)c2cccs2)C(C(=O)NC2CCCC2)c2cccnc2)c1 (stereo unspecified)	i	3	100	i	0
COC(=O)c1ccc(-c2ncc[nH]2)cc1	i	0	97	x	x
O=C(CSC1=N/C(=C/c2ccco2)C(=O)N1c1ccc(OC(F)F)cc1)NC1CCS(=O)(=O)C1 (stereo unspecified)	i	1	103	x	x
Cc1ccc(-n2nnnc2Sc2nc([N+](=O)[O-])nn2C)c(C)c1	i	-2	100	x	x
O=C(Nc1ccon1)C1CCN(S(=O)(=O)c2cccs2)CC1	i	-2	97	i	1
Cc1ccc(C2(C)NC(=O)N(CC(=O)Nc3ccc(Cl)c(S(=O)(=O)N4CCCCC4)c3)C2=O)cc1 (stereo unspecified)	i	-5	99	x	x
SMILES	Myeloid diff MLP	Exocytosis inh	ABCB6 inh 2	Myeloid diff	GFP autofluor
FC(F)(F)c1cccc(Nc2cc(-c3ccccc3)nc3ncnn23)c1	i	1	100	x	x
CCCn1nnc(NC(=O)c2cc(Br)ccc2OC)n1	i	-1	99	i	0
C=CCn1c(CSc2ccccc2[N+](=O)[O-])n[nH]c1=S	i	-16	96	x	x
CCCCN1CCC(COC(=O)c2cc(Cl)c(N)c3c2OCCO3)CC1	i	-2	99	x	x
C/C(N)=C(/C#N)C(=O)COC(=O)c1cc(C)n(-c2ccc(F)cc2)c1C	+	1	94	+	0
O=C(C[n+]1ccc2ccccc2c1)c1ccc2ccc3ccccc3c2c1	i	-2	99	x	x
CCSc1nc2nccnc2c(=O)[nH]1	i	4	99	x	x

Screens: PubChem, NMMLSC
